hcDAF-12 act: activates DAF-12 receptor from parasite H. contortus | 370,000 compounds, 1.4% hits | activation, % at 6.8 µM | HEK293 hcDAF-12 lit1-tk-luc reporter, luminescence; 0% DMSO, 100% Δ7-dafachronic acid;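 active means activation above the mean of all tested compounds plus 3 SD, cut at about 5.5% in these data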;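 further: 100% = response to 3 µM Δ7-dafachronic acid high control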
hgDAF12 agonist: activates the H. glycines DAF-12 receptor ligand-binding domain. HEK293 GAL4-hgDAF12 UAS-luciferase reporter, agonist luminescence; normalized to butyrate control. activation, % at 6.8 µM. 370,000 compounds, 1.8% hits;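 active means activation above a cutoff set at the mean of all screened compounds plus 3 SD, cut at about 10% in these data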;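 further: 0% = DMSO wells and 100% = sodium butyrate wells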
ssDAF12 agonist: activators of S. stercoralis DAF-12 nuclear receptor | HEK293 ssDAF-12/GRIP1 lit1-tk-luc reporter, luminescence; % of 3 µM dafachronic acid response | activation, % at 6.8 µM | 370,000 compounds, 1% hits | AID 652126;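 active means activation above the mean over all tested compounds plus 3 SD, cut at about 0.9% in these data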;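 further: 0% = DMSO-only wells and 100% = 3 µM delta7-dafachronic acid wells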
DAX1 inh-1: blocks DAX1 repression of SF-1 activated StAR promoter; 370,000 compounds, 1.1% hits; HEK293T StAR-luciferase reporter, SF-1/DAX-1 repression relief; AID 652010; inhibition, % at 6.8 µM;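 active means inhibition above the mean over all tested compounds plus 3 SD, cut at about 3.6% in these data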;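 further: 0% = DAX-1 cells with DMSO and 100% = cells lacking DAX-1 with DMSO; higher inhibition means more luminescence from relief of DAX-1 repression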
SMARCA2 activ: SMARCA2 function activation, primary screen | MG213 cells, MMTV-luciferase reporter, dexamethasone, overnight | activation, % at 9.1 µM | 370,000 compounds, 1% hits; in the data active means activation above about 7.8%;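 further: 0% = vehicle wells and 100% = reference activator wells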
DAX1 inh-2: inhibitors of human orphan nuclear receptor DAX1 (NR0B1); HEK293 Gal4-DAX1 luciferase reporter, luminescence; 340,000 compounds, 0.99% hits; P51843; inhibition, % at 6.75 µM;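 active means inhibition above the mean over all tested compounds plus 3 SD, cut at about 4.2% in these data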;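 further: 0% = DAX1-transfected cells with DMSO and 100% = empty-vector control cells with DMSO; inhibition shows as a rise in luminescence from relieved DAX1 repression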
Target sequence (P51843 207-470 limits assumed): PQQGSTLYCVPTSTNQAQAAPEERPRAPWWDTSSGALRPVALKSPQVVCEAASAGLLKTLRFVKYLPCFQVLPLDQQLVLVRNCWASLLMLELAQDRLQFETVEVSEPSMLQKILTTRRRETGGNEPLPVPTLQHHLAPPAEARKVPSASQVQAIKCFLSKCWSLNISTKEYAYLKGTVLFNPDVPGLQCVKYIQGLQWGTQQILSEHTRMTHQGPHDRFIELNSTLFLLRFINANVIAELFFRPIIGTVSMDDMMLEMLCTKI
Numbers without * were called inactive; nt = not tested or not shown. The list is not random: actives were taken first. Their share in the collection is about 4.8%.

SMILES	hcDAF-12 act	hgDAF12 agonist	ssDAF12 agonist	DAX1 inh-1	SMARCA2 activ	DAX1 inh-2
CCN(CC)CCNC(=O)c1ccc(NC(=O)c2ccc(S(=O)(=O)N(C)c3ccccc3OC)cc2)cc1	-1	-1	-1	1	6	1
CN(C)C=Nc1ccc(Cl)c(Cl)c1	-2	2	-1	0	-1	2
COCCN(C(=S)Nc1cccc(C)c1C)C(C)c1ccco1 (centres undefined)	-1	1	-1	1	1	8.3*
NS(=O)(=O)c1ccc(NC(=O)CCCCC(=O)Nc2ccc(S(N)(=O)=O)cc2)cc1	-1	-1	-1	0	4	4.4*
O=C1NC(=O)c2c(Br)c(Br)c(Br)c(Br)c21	1	2	1.0*	0	-5	1
O=C(O)COc1ccc(/C=N/NC(=O)c2ccccc2Br)cc1	nt	nt	nt	nt	nt	0
COCCNc1nc(Oc2ccc(CC(=O)OC)cc2)c2sc(-c3ccccc3)cc2n1	3	-2	-1	3.8*	-4	nt
CC(C)C(=O)Nc1ccc2nn(-c3ccc(F)cc3)nc2c1	nt	nt	nt	nt	nt	0
CC(=O)NC12CC3CC(C1)CC(C(=O)N1CCN(S(=O)(=O)c4cccc(F)c4)CC1)(C3)C2	1	0	-1	1	-2	1
O=C(O)c1ccc(-c2ccccc2)[nH]1	1	-2	0	0	1	2
C/C(=N\NC(=O)C(O)(c1ccccc1)c1ccccc1)c1ccc(NC(=O)CCCC(=O)O)cc1	-2	1	-1	1	0	-1
CN(C)CCNc1nc(Oc2cccc(F)c2)c2sccc2n1	-1	1	-1	0	1	nt
CC(=O)Cc1nsc(Nc2ccc(C)cc2)n1	5	12*	1	4.2*	5	3
CCN(CC)C(=O)c1sc(NC(=O)c2cc(-c3ccc(C)s3)nc3ccccc23)c(C(=O)OC)c1C	2	1	-1	0	1	1
C[C@H](CO)N1C[C@H](C)[C@@H](CN(C)C(=O)Nc2cccc(Oc3ccccn3)c2)OCc2cn(nn2)CCCC1=O	-1	1	-1	2	-2	nt
O=C1CCCN1c1ccc(C(=O)N(Cc2nnc(-c3ccccc3Cl)o2)C2CC2)cc1	-1	-2	-1	1	-2	-1
CC1=C(C(=O)OC(C)C)C(c2cccc(F)c2)n2ncnc2N1 (centres undefined)	-2	-1	-1	1	0	0
CC1(N2CCCCC2)C(=O)c2ccccc2C1=O	2	2	1.0*	0	1	0
O=c1oc2ccccc2n1Cc1cccc(Cl)c1	-3	2	-2	0	-6	6.4*
O=C(Cc1ccccc1[N+](=O)[O-])N1CCc2ccccc2C1	4	11*	1.1*	1	1	0
COC(=O)c1ccccc1NC(=O)c1c(O)c2c([nH]c1=O)CCCC2	-2	2	-1	0	-5	0
CC(=O)c1c(C)nn(CC(O)COc2ccc3c(c2)CCC3)c1C (centres undefined)	-3	-2	-2	-1	-3	-1
S=C(c1ccccc1)N1CCSCC1	1	-1	-1	0	2	-1
CCc1ccc(Nc2ncc3c(n2)CC(C)(C)CC3=O)cc1	2	7	-1	1	6	7.1*
C/C(=N/NC(=O)c1ccc(C)s1)c1cccc(NC(=O)c2ccoc2C)c1	-1	4	-1	1	4	0
SMILES	hcDAF-12 act	hgDAF12 agonist	ssDAF12 agonist	DAX1 inh-1	SMARCA2 activ	DAX1 inh-2
Cc1cccc(N2CCN(C(=O)CCn3c(=O)[nH]c4ccccc4c3=O)CC2)c1C	-1	-4	-1	0	-3	1
COc1ccc(C(=O)NCc2csc(C)n2)cc1OC1CCN(C(C)=O)CC1	-1	3	-2	0	-1	0
Cc1ccc2[nH]c(C(=O)O)c(NC(=O)[C@@H]3C[C@@H]3c3ccccc3)c2c1	3	2	2.5*	0	5	1
COc1ccc(/C=N/NC(=O)c2ccc(Br)cc2)c(OC)c1	0	2	-1	0	3	0
COc1ccc(-c2cc(=Nc3ccc(C(=O)O)cc3)c3cc(C)ccc3o2)cc1	5.7*	13*	1	4.1*	7	1
O=C(NCCc1ccc(S(=O)(=O)N2CCCC2)cc1)c1cccs1	-2	-1	-1	0	0	0
COc1cc(CC(=O)O)c([N+](=O)[O-])cc1OC	-1	2	-1	0	0	2
O=C(OCC(=O)N1CCc2ccccc2C1)c1ccc(F)cc1Cl	0	11*	-1	1	0	1
Cc1nc2c(ccc3nc(NC(=O)C(c4ccccc4)c4ccccc4)sc32)s1	5	0	2.5*	0	1	-1
O=C(N/N=C/c1ccccn1)c1cccs1	4	9	1.5*	0	0	4
Cc1nn(-c2ccccc2)c(Cl)c1/C=N/NC(N)=O	-2	0	-2	0	-2	2
O=C(COc1ccccc1Cl)c1ccc2c(c1)CCCC2	3	12*	0	1	5	1
CCCCn1c(N)c(N(CC(C)C)C(=O)c2ccc(S(=O)(=O)N(CC)c3ccccc3)cc2)c(=O)[nH]c1=O	1	-2	1.4*	0	0	1
Cc1cc(C)nc(SCC(=O)Oc2ccc3oc(=O)cc(C)c3c2)n1	0	6	-1	0	1	1
O=[N+]([O-])c1ccc(N/N=C/c2cccs2)nc1	3	11*	-1	1	5	6.0*
O=C(Nc1ccc2c(c1)OCO2)c1ccc(CO)cc1	3	8	0	4.2*	4	1
O=C1CC(NNc2ccccc2)C(=O)N1c1ccc(N2CCCCC2)cc1 (centres undefined)	0	0	-1	0	-1	1
Cc1cc(C)c2sc(NC(=O)CN3C(=O)CCC3=O)nc2c1	0	2	-1	1	-5	5.1*
O=C(CCN1C(=O)/C(=C/c2ccccc2F)SC1=S)NCCCn1ccnc1	6.5*	1	-1	0	-1	0
COc1ccc(C(=O)NC(C(=O)N2CCN(c3ccccc3O)CC2)C(C)C)cc1 (centres undefined)	-2	-1	-1	0	0	0
O=C(c1ccc(Oc2ccccc2)cc1)c1nc2c(n1O)CCCC2	-1	2	1.2*	1	-1	1
O=C1CCc2cc(S(=O)(=O)N3CCC(C(=O)NCCC4=CCCCC4)CC3)ccc2N1	1	1	-1	0	-2	6.2*
